Records with an inconclusive call do not appear. The source made the active and inactive calls. Unless noted, calls come from the whole dose curve.
Key:
[1] = Nuclear factor erythroid 2-related factor 2/antioxidant responsive element (Nrf2/ARE) small molecule agonists: qHTS cell viability counter screen in human keratinocytes (AID 1919968; active = well fitted curve in the direction sought with a large enough effect in the repeat runs; an effect the other way counts as inactive or inconclusive; note: nearly all actives have a fitted effect of over 55% in size; note: potency is the fitted concentration of half-maximal effect)
Outline: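 HaCaT ARE reporter line, 1,500 cells/well; 5 h settle, 37 C/5% CO2; cpd in DMSO pinned; 23 h exposure; CellTiter-Fluor, 1 h; fluorescence.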

[2] = Nuclear factor erythroid 2-related factor 2/antioxidant responsive element (Nrf2/ARE) small molecule agonists: luciferase reporter gene qHTS assay in human keratinocytes (AID 1919969); note: nearly all actives have a fitted effect of over 35% in size; note: potency is the fitted concentration of half-maximal effect
[3] = biological target: Gonadotropin-releasing hormone receptor (Homo sapiens) (UniProt P30968); experiment: Human gonadotropin-releasing hormone receptor (GnRHR) small molecule agonists, calcium flux assay in GnRHR-HEK293 cells (AID 1920063); note: nearly all actives have a fitted effect of over 35% in size
Outline: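 GnRHR-HEK293, 1500 cells/well, 18 h 37 C/5% CO2; Ca dye 1 h 37 C; cpd pinned (DMSO), agonist mode; kinetic FL 480/540, 3 min, 1 s reads; 15 conc, n=3.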

[4] = biological target: KiSS-1 receptor (Homo sapiens) (UniProt Q969F8); experiment: Human kisspeptin (KISS1R) small molecule agonists, calcium flux assay in KISS1R-HEK293 cells (AID 1920064; active = well fitted curve in the direction sought with a large enough effect in the repeat runs; an effect the other way counts as inactive or inconclusive)
Outline: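 Stable human KISS1R HEK293 line; 18 h plating, 37 C/5% CO2; calcium dye 1 h 37 C; compound pin transfer; kinetic fluorescence Ex/Em 480/540, 3 min.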

[5] = G protein-coupled receptor (GPCR) small molecule agonists, calcium flux assay: HEK293 wild type cell line counter screen (AID 1920065)
Outline: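 Kinetic fluorescence at Ex/Em 480/540, recorded every second over 3 min, served as the read-out after compound addition. Each compound was tested at 15 concentrations in triplicate on cells pre-loaded with calcium dye for 1 h.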

[6] = p53 small molecule agonists, cell-based qHTS assay with rat liver microsomes (AID 1963578)
Outline: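 Cells carrying a p53 response element–beta-lactamase reporter were plated and rested 5 h, then dosed with compound in DMSO plus rat liver microsomes and NADPH, each at 0.5 mg/mL final. After 16 h at 37 C, LiveBLAzer substrate was added for 2 h.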

[7] = p53 small molecule agonists, cell-based qHTS assay with human liver microsomes: qHTS cell viability counter screen (AID 1963579); note: nearly all actives have a fitted effect of over 45% in size
Outline: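 Cytotoxicity counter screen: p53RE-bla, 4,000 cells/well; 5 h settle, 37 C/5% CO2; cpd + HLM 0.5 mg/mL + NADPH 0.5 mg/mL (final); 16 h, 37 C; CellTiter-Glo, 30 min RT, luminescence.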

[8] = p53 small molecule agonists, cell-based qHTS assay: qHTS cell viability counter screen (AID 1963581); note: nearly all actives have a fitted effect of over 45% in size
Outline: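 HCT-116 p53RE-bla cells, 4,000/well, plated 5 h before compound pin transfer; 16 h at 37 C; bla substrate 2 h RT; then CellTiter-Glo, 30 min RT, luminescence.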

[9] = p53 small molecule agonists, cell-based qHTS assay (AID 1963582; active = well fitted activation curve with a large enough effect in the signal ratio in the repeat runs, not every such curve was filed as active; the % refers to the signal ratio; note: potency is the fitted concentration of half-maximal effect)
Outline: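 Reporter line: p53RE-bla. Pre-incubation 5 h, 37 C, 5% CO2; compound (DMSO, pin tool) 16 h, 37 C; B/G FRET substrate 2 h RT; fluorescence intensity read.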

[10] = biological target: 5-hydroxytryptamine receptor 2A (Homo sapiens) (UniProt P28223); experiment: 5-hydroxytryptamine receptor 2A (HTR2A) small molecule antagonists, cell-based qHTS assay (AID 1963586); note: nearly all actives have a fitted effect of over 45% in size; note: potency is the fitted concentration of half-maximal effect
Outline: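 Antagonist-mode intracellular calcium assay: DOI (4 nM) added after 5 min compound pre-incubation at room temperature to dye-loaded HTR2A-CHO cells. Fluorescence followed for 3 min, sampled every second.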

[11] = biological target: 5-hydroxytryptamine receptor 2A (Homo sapiens) (UniProt P28223); experiment: 5-hydroxytryptamine receptor 2A (HTR2A) small molecule agonists, cell-based qHTS assay (AID 1963587); note: nearly all actives have a fitted effect of over 30% in size
Outline: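 CHO cells stably expressing human HTR2A, plated 18 h, loaded with calcium dye 1 h at 37 C. Agonist mode: compounds added and intracellular calcium fluorescence recorded kinetically for 2 min at 1 sec intervals.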

[12] = biological target: Muscarinic acetylcholine receptor M1 (Homo sapiens) (UniProt P11229); experiment: Cholinergic receptor muscarinic 1 (CHRM1) small molecule antagonists, cell-based qHTS assay (AID 1963588); note: nearly all actives have a fitted effect of over 40% in size
Outline: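 CHRM1-CHO calcium-flux assay, antagonist mode. Cells were seeded 18 h, dye-loaded 1 h at 37 C and given compound for 5 min at RT, then acetylcholine was added at 50nM. FDSS fluorescence was read 3 min; 15 concentrations, three runs.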

[13] = biological target: Muscarinic acetylcholine receptor M1 (Homo sapiens) (UniProt P11229); experiment: Cholinergic receptor muscarinic 1 (CHRM1) small molecule agonists, cell-based qHTS assay (AID 1963589); note: nearly all actives have a fitted effect of over 35% in size
Outline: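 Human M1 in stable CHO line; 18 h plating, 1 h dye load 37 C; cpd added (agonist mode); Ca2+ fluorescence kinetic read, 1 s intervals; 15 conc, 3 runs.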

[14] = cAMP Responsive Elements (CRE) small molecule antagonists, cell-based qHTS assay (AID 1963591; active = well fitted inhibition curve with a large enough effect in the signal ratio in the repeat runs, not every such curve was filed as active; the % refers to the signal ratio; note: potency is the fitted concentration of half-maximal effect)
Outline: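 Beta-lactamase reporter read by FRET substrate (LiveBLAzer B/G) after 2 h at room temperature. CRE-bla HEK293T cells had received compound plus 0.25 uM (final) NKH477 for 3 h at 37 °C.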

[15] = biological target: D(2) dopamine receptor (Homo sapiens) (UniProt P14416); experiment: Dopamine D2 receptor (DRD2) small molecule agonists, cell-based qHTS assay (AID 1963594); note: nearly all actives have a fitted effect of over 35% in size
Outline: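 HEK293 cells stably expressing human DRD2, pre-treated with PDE inhibitor Ro20-1724 (0.1 mM final) and compound 10 min at room temperature, then stimulated with NKH477 (200nM […]) for 30 min. cAMP read by HTRF (665/620 nm).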

[16] = biological target: D(2) dopamine receptor (Homo sapiens) (UniProt P14416); experiment: Dopamine D2 receptor (DRD2) small molecule antagonists, cell-based qHTS assay (AID 1963595; active = well fitted inhibition curve with a large enough effect in the signal ratio in the repeat runs, with a control signal flat; the % refers to the signal ratio)
Outline: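 Stable D2 receptor HEK293 line, 24 h after seeding. Compound preincubated 10 min, then quinpirole (12 nM) with forskolin analogue NKH477 (200 nM), 30 min, room temperature. Detection by time-resolved FRET of cAMP.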

[17] = p53 small molecule agonists, cell-based qHTS assay with rat liver microsomes: qHTS cell viability counter screen (AID 1963580); note: nearly all actives have a fitted effect of over 45% in size
Outline: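 p53RE-bla HCT-116 cells were exposed 16 h at 37 C to compounds with rat liver microsomes (0.5 mg/mL) and NADPH (0.5 mg/mL). Viability was measured in the same wells as ATP content by CellTiter-Glo luminescence.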

[18] = cAMP Responsive Elements (CRE) small molecule agonists, cell-based qHTS assay (AID 1963590)
Outline: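 HEK 293T CRE-bla, 2,000 cells/well, 18 h preincubation 37 C/5% CO2; cpds (DMSO) pinned, 3 h; LiveBLAzer B/G FRET substrate, 2 h RT.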

[19] = biological target: Beta-2 adrenergic receptor (Homo sapiens) (UniProt P07550); experiment: Adrenergic beta2 receptor (ADRB2) small molecule antagonists, cell-based qHTS assay (AID 1963592); note: series mostly up to about 92 µM; nearly all actives have a fitted effect of over 50% in size
Outline: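 Cells (CHO, stable ADRB2 overexpression) incubated 18-20hr at 37C; compounds added from DMSO; agonist mix (1nM isoproterenol, 100uM IBMX, 25uM Ro-20-1724) added; 0.5hr RT; d2-cAMP and anti-cAMP-cryptate added; 1hr RT; 665/615 nm read.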

[20] = biological target: Beta-2 adrenergic receptor (Homo sapiens) (UniProt P07550); experiment: Adrenergic beta2 receptor (ADRB2) small molecule agonists, cell-based qHTS assay (AID 1963593);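 note: CHO cells stably overexpressing human ADRB2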
Outline: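 CHO cells stably over-expressing ADRB2 were plated overnight at 37C, then dosed with compounds plus a stimulation mix containing 100uM IBMX and 25uM Ro-20-1724 for 0.5hr at room temperature. cAMP was measured by HTRF competition, 1hr.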

Measured: Potency

Chain of D(2) dopamine receptor (Homo sapiens) (P14416 whole entry, looked up): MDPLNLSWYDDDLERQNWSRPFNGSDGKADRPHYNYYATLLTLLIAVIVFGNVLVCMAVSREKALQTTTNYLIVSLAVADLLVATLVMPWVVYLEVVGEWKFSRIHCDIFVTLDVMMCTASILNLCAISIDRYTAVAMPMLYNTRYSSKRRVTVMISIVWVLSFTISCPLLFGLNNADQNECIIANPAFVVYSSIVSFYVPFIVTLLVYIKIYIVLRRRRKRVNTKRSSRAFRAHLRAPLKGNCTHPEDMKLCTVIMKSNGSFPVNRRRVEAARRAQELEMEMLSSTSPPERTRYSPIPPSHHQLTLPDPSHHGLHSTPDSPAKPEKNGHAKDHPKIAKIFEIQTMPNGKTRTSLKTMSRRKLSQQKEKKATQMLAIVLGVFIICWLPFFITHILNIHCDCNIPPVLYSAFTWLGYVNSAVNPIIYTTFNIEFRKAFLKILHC
Chain of 5-hydroxytryptamine receptor 2A (Homo sapiens) (P28223 whole entry, looked up): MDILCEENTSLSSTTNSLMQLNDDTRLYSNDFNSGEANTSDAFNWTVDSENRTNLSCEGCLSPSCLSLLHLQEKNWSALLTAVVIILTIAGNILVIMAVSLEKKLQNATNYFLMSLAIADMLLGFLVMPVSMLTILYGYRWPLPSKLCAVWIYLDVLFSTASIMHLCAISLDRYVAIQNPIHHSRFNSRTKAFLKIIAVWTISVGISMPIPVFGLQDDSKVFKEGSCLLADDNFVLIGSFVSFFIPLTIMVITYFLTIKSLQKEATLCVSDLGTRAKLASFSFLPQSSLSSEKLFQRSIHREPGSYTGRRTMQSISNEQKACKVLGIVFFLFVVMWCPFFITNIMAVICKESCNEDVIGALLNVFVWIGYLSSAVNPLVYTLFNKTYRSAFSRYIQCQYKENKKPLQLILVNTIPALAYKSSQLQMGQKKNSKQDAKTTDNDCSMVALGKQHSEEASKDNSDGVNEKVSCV
Chain of Muscarinic acetylcholine receptor M1 (Homo sapiens) (P11229 whole entry, looked up): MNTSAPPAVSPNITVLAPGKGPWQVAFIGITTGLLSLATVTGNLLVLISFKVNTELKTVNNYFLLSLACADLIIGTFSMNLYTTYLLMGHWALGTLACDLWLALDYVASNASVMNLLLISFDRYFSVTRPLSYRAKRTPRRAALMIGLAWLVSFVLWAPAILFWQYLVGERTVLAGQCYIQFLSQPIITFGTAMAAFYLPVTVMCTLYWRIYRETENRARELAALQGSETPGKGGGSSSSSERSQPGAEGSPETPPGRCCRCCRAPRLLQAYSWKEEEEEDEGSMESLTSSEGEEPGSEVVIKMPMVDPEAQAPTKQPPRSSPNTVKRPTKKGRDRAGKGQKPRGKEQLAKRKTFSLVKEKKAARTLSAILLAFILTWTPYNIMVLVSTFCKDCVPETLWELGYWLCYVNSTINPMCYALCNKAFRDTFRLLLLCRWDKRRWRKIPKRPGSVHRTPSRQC
Chain of Beta-2 adrenergic receptor (Homo sapiens) (P07550 whole entry, looked up): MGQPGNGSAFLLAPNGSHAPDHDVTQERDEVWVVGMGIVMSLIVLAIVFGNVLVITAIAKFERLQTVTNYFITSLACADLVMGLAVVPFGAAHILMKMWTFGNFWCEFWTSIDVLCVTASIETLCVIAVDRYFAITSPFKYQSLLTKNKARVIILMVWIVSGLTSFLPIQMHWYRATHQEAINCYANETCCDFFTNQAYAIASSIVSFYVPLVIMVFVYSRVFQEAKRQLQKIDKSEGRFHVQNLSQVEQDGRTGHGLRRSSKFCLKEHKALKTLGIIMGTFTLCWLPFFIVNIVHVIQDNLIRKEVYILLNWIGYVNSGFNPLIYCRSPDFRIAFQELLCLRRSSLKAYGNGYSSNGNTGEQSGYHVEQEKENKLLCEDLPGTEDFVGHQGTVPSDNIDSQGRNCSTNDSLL
Chain of Gonadotropin-releasing hormone receptor (Homo sapiens) (P30968 whole entry, looked up): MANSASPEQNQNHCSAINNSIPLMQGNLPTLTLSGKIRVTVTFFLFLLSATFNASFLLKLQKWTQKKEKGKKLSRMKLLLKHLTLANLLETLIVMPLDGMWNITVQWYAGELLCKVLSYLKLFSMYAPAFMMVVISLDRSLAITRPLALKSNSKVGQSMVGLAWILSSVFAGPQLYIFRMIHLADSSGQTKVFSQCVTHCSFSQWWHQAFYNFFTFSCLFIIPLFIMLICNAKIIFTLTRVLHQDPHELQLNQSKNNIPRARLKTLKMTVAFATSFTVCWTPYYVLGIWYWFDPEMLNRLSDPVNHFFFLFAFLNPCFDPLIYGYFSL
Chain of KiSS-1 receptor (Homo sapiens) (Q969F8 whole entry, looked up): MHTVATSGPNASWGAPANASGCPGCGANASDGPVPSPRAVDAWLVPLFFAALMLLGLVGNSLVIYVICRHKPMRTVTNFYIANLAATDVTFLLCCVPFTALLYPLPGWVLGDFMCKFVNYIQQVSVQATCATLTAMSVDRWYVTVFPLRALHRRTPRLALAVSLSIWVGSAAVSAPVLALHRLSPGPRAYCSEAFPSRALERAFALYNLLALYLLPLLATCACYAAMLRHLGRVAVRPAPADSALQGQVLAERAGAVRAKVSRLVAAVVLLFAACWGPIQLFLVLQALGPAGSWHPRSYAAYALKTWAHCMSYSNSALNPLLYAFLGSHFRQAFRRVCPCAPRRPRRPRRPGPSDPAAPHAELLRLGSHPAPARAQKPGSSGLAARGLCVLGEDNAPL

Cc1nnc(-c2ccccc2)c(=O)n1N
not listed: [17] | [18] | [19] | [20]
inactive: all other assays above

COC(=O)N(OC)c1ccccc1COc1ccn(-c2ccc(Cl)cc2)n1
active: [14] 61.1 µM
not listed: [9] | [12]
inactive: all other assays above

CCSCc1ccccc1OC(=O)NC
not listed: [6] | [20]
inactive: all other assays above

O=C(Cl)c1ccccc1F
not listed: [7] | [20]
inactive: all other assays above

N#Cc1c[nH]cc1-c1cccc2c1OC(F)(F)O2
active: [9] 14.5 µM
not listed: [8] | [10] | [14] | [18] | [19] | [20]
inactive: all other assays above

O=C(O)CCCCCCNC1c2ccccc2CCc2ccccc21
not listed: [7] | [8] | [9] | [16]
inactive: all other assays above

O=C(O)c1cc[c]([Hg][Cl])cc1
active: [1] 48.6 µM | [2] 21.7 µM
not listed: [7] | [14] | [16] | [18] | [20]
inactive: all other assays above

COP(=O)(OC)O/C(=C/Cl)c1cc(Cl)c(Cl)cc1Cl
active: [2] 51.3 µM | [10] 15.8 µM
not listed: [6] | [13] | [14] | [15] | [20]
inactive: all other assays above

O=C(O)C(O)C(O)C(=O)O (configuration not stated)
not listed: [6] | [9]
inactive: all other assays above

CC(C)CP(=S)(S)CC(C)C
active: [2] 15.4 µM
not listed: [6] | [9]
inactive: all other assays above

Cc1ncsc1CCCl
not listed: [6] | [9] | [19] | [20]
inactive: all other assays above

Cc1cnc2c(C(=O)O)c(Cl)ccc2c1
not listed: [6] | [9]
inactive: all other assays above

CNC(=O)Oc1cccc(N=CN(C)C)c1
not listed: [6] | [10]
inactive: all other assays above

CCOP(=S)(OCC)SCSP(=S)(OCC)OCC
active: [2] 68.6 µM
not listed: [6] | [10] | [11] | [12] | [18] | [19] | [20]
inactive: all other assays above

FC(Cl)(Cl)C(F)(Cl)Cl
not listed: [6] | [9] | [19] | [20]
inactive: all other assays above

CNC(=O)N(C)c1nc2ccccc2s1
not listed: [6] | [9]
inactive: all other assays above

O=C(CBr)c1ccccc1
active: [2] 69 µM
not listed: [6] | [9] | [20]
inactive: all other assays above

Reference: PubChem BioAssay (Tox21)
